Compound activity deposited in PubChem BioAssay by National Center for Advancing Translational Sciences (NCATS).
Pf growth 96h = Primary qHTS for delayed death inhibitors of the malarial parasite plastid, 96 hour incubation; P. falciparum luciferase reporter growth, 96 h; Potency, µM (titrated, usually from 28.7 µM), hits mostly inhibitors; AID 504834, 2011; 6.9% of 320,000 active
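96 h incubation, 37 C, 5% CO2, of luciferase-reporter P. falciparum-infected RBCs (2% hematocrit, 0.05% parasitemia final) with test compounds; endpoint luminescence.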
HCV inhibitor = qHTS Assay for Inhibitors of Hepatitis C Virus (HCV). 3.4% of 340,000 active. Potency, µM (top dose mostly 41.8 µM), usual class: inhibitors. Huh7.5.1 HCVcc-Cre infection, luciferase reporter, 44 h
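HCVcc-Cre virus at an moi near 0.5 was added right after compound to cells cultured 4 h from seeding (1,000 cells/well). Luciferase activity was determined 44 h later, 15 min after substrate addition at RT.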
AMA1 RON2 block = qHTS for Inhibitors of AMA1-RON; Towards Development of Antimalarial Drug Lead: Primary Screen | Plasmodium falciparum AMA1 (3D7) - RON2 peptide interaction | AlphaScreen AMA1-biotinylated RON2 peptide binding | Potency, µM (titrated, usually from 58.2 µM), actives largely listed as inhibitors | 0.2% of 360,000 active | AID 720542, 2013; further: nearly all actives have a fitted effect of over 45% in size
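AMA1 (3D7) with his tag at 25 nM final met compounds first, then biotinylated RON2 peptide at 25 nM; detection used donor plus acceptor beads, 10 µg/mL apiece, read by AlphaScreen after 30 min at room temperature.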
Pf growth 48h = Primary qHTS for delayed death inhibitors of the malarial parasite plastid, 48 hour incubation | P. falciparum luciferase growth in erythrocytes, 48 h | Potency, µM (titrated, usually from 28.7 µM), hits mostly inhibitors | 5.9% of 310,000 active
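Parasite viability was followed by luminescence of a genomically integrated firefly luciferase. Cultures held 0.1% parasitemia at 2% hematocrit (final), incubated under 5% CO2 at 37 C.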
A number is an active result; i = inactive; ? = inconclusive; nt = no result given; [ ] = another dose, or the depositor's remark. Compounds with a hit are over-represented: about 11% of the library has one in this group of screens. The call rests on the fitted dose curve; in most records, active means well fitted curve in the direction sought with a large enough effect; inconclusive means small, poorly fitted or top-dose-only effect, or another doubt; inactive means no such curve, though single readings can be large; an effect the other way counts as inactive or inconclusive.

SMILES | Pf growth 96h | HCV inhibitor | AMA1 RON2 block | Pf growth 48h
CC(C)=CCCC(C)NC(=O)NC1CCCCC1 (centres undefined) | i | i | i | i
O=C(OCCN1CCCC1)C1(c2ccccc2)CCCC1 | 0.74µM | ? | i | i
CC(=O)O[C@H]1C(=O)[C@]2(C)[C@H]([C@H](OC(=O)c3ccccc3)[C@]3(O)C[C@H](OC(=O)[C@H](O)[C@@H](NC(=O)c4ccccc4)c4ccccc4)C(C)=C1C3(C)C)[C@]1(OC(C)=O)CO[C@@H]1C[C@@H]2O | nt | 6.3µM | i | nt
Cc1cc2ccccc2n1CCNC(=O)c1cccs1 | ? | i | ? | i
Cc1ccc(-n2nc3c(N4CCC(C(=O)NCc5cccc(F)c5)CC4)nnc(C)c3c2C)cc1 | 4.1µM | i | ? | ?
CCOC(=O)C(NCCc1ccccc1F)(NC(C)=O)C(F)(F)F (centres undefined) | ? | i | i | i
CN(C[C@H](CC1CCCCC1)N(C[C@H](Cc1ccccc1)N(CCc1ccccc1)N=O)N=O)N=O | ? | i | i | 13µM
O=c1c2ccccc2nc(-c2ccco2)n1-c1ccncc1 | ? | i | i | i
Cc1ccc(-n2c(=S)sc3c(=O)n(-c4ccc(F)cc4)c(SCC(=O)O)nc32)cc1C | i | i | i | i
Cc1ccc(CNC(=O)c2cc3c(=O)n4cccc(C)c4nc3n(CC3CCCO3)c2=N)cc1 (centres undefined) | 8.3µM | nt | nt | ?
COC(=O)c1ccc(C2Nc3ccc(/C(C)=N/NC(=O)C(OC)c4ccccc4)cc3C3C=CCC32)cc1 (centres undefined) | 4.1µM | i | i | ?
Cc1ccc(NC2=CC(=O)C(=O)c3ccccc32)c(C)c1 | 0.586µM | ? | i | 0.828µM
CN(Cc1ccc(-n2cccn2)cc1)Cc1cn(C)nc1-c1ccccc1F | ? | i | i | i
CC(COc1cccc2ccccc12)CN1CCN(C)CC1 (centres undefined) | ? | 5µM | i | ?
Cc1cc(C)n(-c2nc(N(c3ccccc3)c3ccccc3)nc(-n3nc(C)cc3C)n2)n1 | ? | 10µM | i | 2.62µM
CCn1nc(C)cc1C(=O)N1CCCC(Nc2ccc(C(C)C)cc2)C1 (centres undefined) | ? | i | i | i
O=c1c2ccccc2nc(-c2ccccc2)n1-c1ccccc1O | ? | i | i | ?
O=C(CNC(=O)c1ccc(C(F)(F)F)cc1)NC1CC1 | nt | i | i | nt
C=C(C)C(=O)Nc1cccc(C2=NOC3(C2)C[C@H](C(N)=O)N(C(=O)/C=C/C)C3)c1 (some centres undefined) | i | i | i | i
Cc1csc(=O)n1CCC(=O)OCC(=O)c1ccc(Br)cc1 | i | i | ? | i
CCCCN(CC)CCNC(=O)C1c2cc(OC)c(OC)cc2C(=O)N2CCc3ccccc3C12 (centres undefined) | 10.4µM | i | i | ?
O=C(Nc1cc(S(=O)(=O)N2CCOCC2)ccc1O)c1ccc(NS(=O)(=O)c2ccc(Cl)s2)cc1 | i | ? | i | i
COc1ccc(C(=O)N2CCN(c3ccc(C)cc3)CC2)cc1OC | ? | i | i | nt
C=CCn1c(SCC(=O)c2ccc(O)c(O)c2)nnc1-c1cccc(OC)c1 | ? | ? | i | ?
CCOc1ccccc1NC(=O)NC(C)c1ccncc1 (centres undefined) | i | i | i | i
SMILES | Pf growth 96h | HCV inhibitor | AMA1 RON2 block | Pf growth 48h
CCOC(=O)NC(=O)c1cn(CCN(C)C)c(=O)[nH]c1=O | i | i | i | i
O=C(c1cc(S(=O)(=O)N2CCCCC2)ccc1F)N1CCCCC1 | ? | i | i | 2.3µM
O=C(c1ccc(S(=O)(=O)NCC2CCCO2)cc1)N1CCN(c2cccc(Cl)c2)CC1 (centres undefined) | i | 11.2µM | i | i[5.75 µM]
COc1ccc(CC(=O)Nc2cc(S(=O)(=O)N3CCCCC3)ccc2C)cc1 | ? | ? | i | ?
CCC(CC)c1nnc(NC(=O)c2cccc(S(=O)(=O)N3CCc4ccccc43)c2)s1 | ? | i | i | 15µM
CCCSc1nsc(NC(=O)Nc2ccc(F)cc2F)n1 | ? | 10µM | i | ?
CC(=O)NS(=O)(=O)c1ccc(NC(=O)/C=C/c2ccc(C)o2)cc1 | 4.7µM | i | i | i
O=C(CSc1nc2ccccc2c(=O)n1CCCN1CCOCC1)NCCc1ccccc1 | nt | i | i | nt
COCC(=O)OC1CCn2c1nc1c2C(=O)C(C)=C(NC(C)=O)C1=O (centres undefined) | nt | 14.1µM | i | nt
N=c1c(C(=O)NCCc2ccccc2)cc2c(=O)n3ccccc3nc2n1CC1CCCO1 (centres undefined) | ? | ? | i | 2.1µM
COc1ccc(OC)c(NC(=O)CSc2nnc(-c3ccco3)n2-c2ccc(C(=O)O)cc2)c1 | 0.41µM | i | i | 4.7µM
COc1cc2c(cc1OC)C(=O)C(Br)CC2 (centres undefined) | nt | nt | i | nt
Cc1ccc2nc(-c3ccco3)c(CC(C)(C)C)n2c1 | nt | nt | i | nt
CC(C)(CC(=O)O)CC(=O)NNc1ncccc1C#N | i | i | i | 4.15µM
CC1CC(C)(C)CC2(C1)NC(=O)N(CC(=O)N1CCN(Cc3ccc(C#N)cc3)CC1)C2=O (centres undefined) | i | 1.4µM | i | i
O=C(CCl)N1CCN2C(=O)c3ccccc3C12c1ccc(Cl)cc1 (centres undefined) | ? | i | i | i
CCCn1c(SCC(=O)N2CCCC2)nc2c1c(=O)n(C)c(=O)n2C | 1.2µM | i | i | i
Oc1cc(O)cc(/C=C/c2ccc(O)c(O)c2)c1 | i | 0.562µM | 7.08µM | i
Cc1ccc(CNc2ccc([N+](=O)[O-])cc2C(N)=O)cc1 | i | ? | i | i
Cc1nc2ccc(NC(=O)c3cc(S(=O)(=O)N(C)c4ccccc4)ccc3Cl)cc2s1 | 0.37µM | ? | i | 1.3µM
Cn1cccc1Cc1nnc(SCC(=O)Nc2cccc(F)c2)n1-c1ccc(F)cc1 | ? | ? | i | ?
COc1ccc(-c2csc(CCN3N=C(C)CC3=O)n2)cc1 | ? | i | i | 4.1µM
O=C1C(Cc2ccc3[nH]ccc3c2)NC(=S)N1c1ccccc1 (centres undefined) | i | i | i | i
O=C(CCN1C(=O)/C(=C\c2ccccc2)SC1=S)NCCCN1CCOCC1 | 7.4µM | ? | i | 13µM
COc1ccccc1NC(=O)CN1CCN(C(=O)C2CCCO2)CC1 (centres undefined) | i | nt | i | i
Cc1ccc(-c2nnc(SCC(=O)Nc3cccc(C(=O)N4CCOCC4)c3)n2C)cc1 | i | i | i | i
O=c1c2ccccc2nc(-c2ccco2)n1-c1nc2ccccc2s1 | 1µM | i | i | i
CCN(CC)c1ncnc2c1[nH]c1ccccc12 | nt | 11µM | i | 4.1µM
CCOC(=O)/C=C(C)/C=C/CC(C)CCCC(C)C (centres undefined) | i | nt | nt | i
